# An excerpt weighted towards active compounds, which were near 11% of everything screened.
# G9a inh: qHTS Assay for Inhibitors of Histone Lysine Methyltransferase G9a | Histone-lysine N-methyltransferase EHMT2 (Homo sapiens), Q96KQ7 | G9a H3K9 monomethylation, AlphaScreen, 2 h | Potency, µM (highest dose often 102 µM), for inactives: at the highest dose activity, negative = inhibition, most hits filed as inhibitors | 8.8% of 350,000 active | AID 504332, 2011; further: potency means the concentration at half of the fitted maximal effect; on the % scale 0 is the no-effect control and ±100 the full control effect; nearly all actives have a fitted effect of over 75% in size
#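 Compounds were preincubated with 20 nM G9a for 15 min, after which biotinylated H3K9 peptide (500 nM) and SAM (20 uM) started a 2 h room-temperature reaction. Monomethylated product was quantified by antibody-based AlphaScreen chemiluminescence.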
# HP1b binding inh: HTS for Inhibitors of HP1-beta Chromodomain Interactions with Methylated Histone Tails. 0.56% of 390,000 active. Potency, µM (doses to about 114 µM), inactives show at the top dose activity change, negative = inhibition, usual class: inhibitors. AlphaScreen HP1-beta / biotin-H3K9me3 peptide binding. Chromobox protein homolog 1 (Homo sapiens), P83916; further: potency means the concentration at half of the fitted maximal effect; nearly all actives have a fitted effect of over 70% in size
#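 AlphaScreen: HP1-beta (50 nM) preformed 30 min with biotin-H3(1-18)K9me3 peptide (50 nM) in PBS pH 7.4, 0.01% Tween-20. Compound added for 30 min at RT, then streptavidin donor/nickel chelate acceptor beads (10 ug/mL) for 30 min.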
# JMJD2A Tudor: qHTS Assay for Inhibitors of JMJD2A-Tudor Domain; Potency, µM (highest dose often 114 µM), for inactives: at the highest dose activity change, negative = inhibition, actives largely listed as inhibitors; 4.4% of 390,000 active; AID 504339, 2011; Lysine-specific demethylase 4A (Homo sapiens), O75164; AlphaScreen JMJD2A-Tudor / H3K4me3 peptide binding; further: potency means the concentration at half of the fitted maximal effect; on the % scale 0 is the no-effect control and ±100 the full control effect; nearly all actives have a fitted effect of over 50% in size
# Target sequence (O75164 whole entry, looked up, the tested form may be a part): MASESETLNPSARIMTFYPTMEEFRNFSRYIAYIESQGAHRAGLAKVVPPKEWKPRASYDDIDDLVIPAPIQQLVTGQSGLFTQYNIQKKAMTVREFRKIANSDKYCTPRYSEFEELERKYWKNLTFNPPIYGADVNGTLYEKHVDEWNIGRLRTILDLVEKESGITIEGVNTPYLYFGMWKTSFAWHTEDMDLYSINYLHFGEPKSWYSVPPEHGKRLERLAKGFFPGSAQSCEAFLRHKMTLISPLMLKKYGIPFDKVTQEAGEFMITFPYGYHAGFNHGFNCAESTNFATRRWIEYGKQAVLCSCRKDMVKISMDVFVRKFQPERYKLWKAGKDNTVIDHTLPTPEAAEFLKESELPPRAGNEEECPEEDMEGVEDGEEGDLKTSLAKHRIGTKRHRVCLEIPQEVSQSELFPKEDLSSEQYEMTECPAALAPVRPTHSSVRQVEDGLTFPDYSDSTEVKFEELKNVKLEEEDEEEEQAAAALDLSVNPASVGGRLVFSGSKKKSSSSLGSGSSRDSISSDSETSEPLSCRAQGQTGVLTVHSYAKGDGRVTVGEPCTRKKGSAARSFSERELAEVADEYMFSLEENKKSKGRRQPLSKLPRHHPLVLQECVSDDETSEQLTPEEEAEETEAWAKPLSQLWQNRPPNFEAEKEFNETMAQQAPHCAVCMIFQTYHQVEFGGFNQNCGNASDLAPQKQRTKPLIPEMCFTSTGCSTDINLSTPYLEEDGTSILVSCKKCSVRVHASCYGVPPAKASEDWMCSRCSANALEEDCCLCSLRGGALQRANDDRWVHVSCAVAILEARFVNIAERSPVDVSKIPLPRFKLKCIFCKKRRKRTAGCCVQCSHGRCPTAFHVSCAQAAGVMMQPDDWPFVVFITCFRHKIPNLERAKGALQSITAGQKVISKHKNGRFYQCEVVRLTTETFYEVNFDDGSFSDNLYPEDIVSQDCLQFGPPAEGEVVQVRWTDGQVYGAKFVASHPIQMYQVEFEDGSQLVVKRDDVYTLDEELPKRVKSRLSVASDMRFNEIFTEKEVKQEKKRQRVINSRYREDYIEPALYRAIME
# BAZ2B block: qHTS Assay for Inhibitors of BAZ2B | Bromodomain adjacent to zinc finger domain protein 2B (Homo sapiens), Q9UIF8 | AlphaScreen BAZ2B-H3K14Ac peptide displacement | Potency, µM (highest dose often 114 µM), for inactives: at the top dose activity change, negative = inhibition, usual class: inhibitors | 4.4% of 360,000 active | AID 504333, 2011; further: potency means the concentration at half of the fitted maximal effect; on the % scale 0 is the no-effect control and ±100 the full control effect; nearly all actives have a fitted effect of over 60% in size
#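 Complex of BAZ2B and biotin-H3K14Ac (50 nM apiece) forms over 30 min at RT, then faces library compounds up to 110 uM for another 30 min; AlphaScreen beads added, 20 min dark incubation, luminescence read.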
# PI5P4Ka inh: qHTS for Inhibitors of phosphatidylinositol 5-phosphate 4-kinase (PI5P4K); Phosphatidylinositol 5-phosphate 4-kinase type-2 alpha (Homo sapiens), P48426; PI5P4Kalpha enzyme, ADP-Glo luminescence, 60 min; stronger effect = lower value; max response, %; 1.2% of 330,000 active; active means max response of -50% or lower; inconclusive means between -30% and -50%; inactive means -30% or higher; further: value at the top dose of about 77 µM; on the % scale 0 is the no-effect control and ±100 the full control effect
#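 Controls without substrate or without enzyme flank wells where PI5P4Kalpha converts substrate using 5 microM ATP (final). Incubation lasts 60 minutes at room temperature; ADP formed is read by ADP-Glo luminescence.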
# L3MBTL1 inh: qHTS Assay for the Inhibitors of L3MBTL1 | Potency, µM (doses to about 57.1 µM), for inactives: at the highest dose activity, negative = inhibition, actives largely listed as inhibitors | Lethal(3)malignant brain tumor-like protein 1 (Homo sapiens), Q9Y468 | AlphaScreen L3MBTL1–H3K9me1 peptide binding | 0.66% of 230,000 active; further: potency means the concentration at half of the fitted maximal effect; on the % scale 0 is the no-effect control and ±100 the full control effect; nearly all actives have a fitted effect of over 60% in size
#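 L3MBTL1 (50 nM) pre-complexed 30 min with biotinylated H3(1-15)K9me1 peptide (75 nM), then compounds added for 30 min at room temperature; AlphaScreen streptavidin donor/nickel chelate acceptor beads (10 ug/mL final) read after 30 min dark incubation.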
# * hit, by the source's call; ? = inconclusive; / = not tested or not shown; [ ] = another dose, or the depositor's remark. Unless noted, the call rests on the fitted dose curve; in most records, active means well fitted inhibition curve with a large enough effect; inconclusive means small, poorly fitted or top-dose-only effect; inactive means no such curve, though single readings can be large or run the other way.
SMILES,G9a inh,HP1b binding inh,JMJD2A Tudor,BAZ2B block,PI5P4Ka inh,L3MBTL1 inh
O=C(NCCCCc1ccccc1)c1ccccc1Br,/,52.6%,-1.3%,/,1.8,/
CCC(C)C(=O)OC1C(O)C2C(CN3CC(C)CCC3[C@]2(C)O)C2C[C@]34O[C@@]5(O)C(OC(=O)C(C)(O)CC)CCC3(C)C5C(OC(C)=O)C(OC(C)=O)C4[C@@]21O (stereo partly specified),0.5%[2.33 µM],/,/,/,/,/
Cc1ccc(CN2CCSc3ccc(C(=O)N4CCC5(CC4)OCCO5)cc32)cc1,50.1µM*,11.3%,?,-38.1%[57.1 µM],-0.3,/
Cn1cccc1/C=C1/C(=O)NC(=S)N(Cc2ccc(F)cc2)C1=O,10µM*,35.5µM*,44.7µM*,25.1µM*,-94.4*,/
Cc1cc(N(CCCl)CCCl)ccc1/C=N/N=C(\N)c1cnccn1,/,?,14.1µM*,/,10.4,/
C/C=C(\C)CN1CCN(c2ccccc2F)CC1,?,?,3.16µM*,?,/,10.7%
CCOc1ccc(N2C(=O)/C(=C\c3cccs3)C(=O)NC2=S)cc1,7.08µM*,22.8%,35.5µM*,-33.4%,-64.4*,25.1µM*
Cc1cccn2c(=O)c(C=Nc3ccccc3)c(NCc3ccco3)nc12,50.1µM*,34.5%,-23.6%,?,/,-5.1%
O=C(OCCCCN1C(=O)c2ccccc2C1=O)c1ccc(Br)o1,27.6%[59 µM],23.9%,16.8%[57.1 µM],-2.1%,1.0,24.5%
COc1ccc(-c2nc(CN3C(=O)CN=C(c4ccccc4)c4ccccc43)c(C)o2)cc1,?,41.8%,-5.0%,1.7%,/,/
CC(C)n1c(N2CCN(S(=O)(=O)c3cccc([N+](=O)[O-])c3)CC2)nc2ccccc21,/,19.7%,?,-11.0%,1.7,-3.4%
CN1C(=O)C(C2(C#N)CCCCC2)C(=O)N(C)C1=O,50.1µM*,42.1%,-10.9%,12.2%,/,-4.0%
C[C@H](NC(=O)[C@@H](N)Cc1ccc(O)cc1)C(=O)N[C@@H](Cc1ccccc1)C(=O)N[C@@H](Cc1ccccc1)C(N)=O,18.9%[59 µM],/,/,/,/,/
O=C(Cc1ccccc1)N1CCN(Cc2ccc(Cl)cc2)CC1,/,?,10µM*,/,0.1,/
Cc1ccc(N2C(=O)NC(=O)/C(=C\c3cccn3C(C)(C)C)C2=O)cc1,?,42.3%,-16.0%,-1.1%,-2.2,-2.5%
CN(C)CCOc1ccc(/C(=C(/CCCl)c2ccccc2)c2ccccc2)cc1,?,-18.2%,25.1µM*,/,-1.2,/
Cc1cccc(C(=O)Nc2ccc3c(c2)CC2(C(=O)N(C)C(=O)N(C)C2=O)C2CCCN32)c1 (stereo unspecified),28.2µM*,39.5%,-21.3%,-16.3%,-7.5,/
CCOC(=O)C1(c2ccccc2)CCN(Cc2cccc(C(=O)O)c2)CC1,-95.2%,22.3%,-15.7%,0.1%,/,-3.3%
Cc1ccc(N2C(=O)NC(=O)/C(=C\c3cn(CC(=O)O)c4ccccc34)C2=O)cc1,25.1µM*,27.9%,-9.2%,?,-4.6,-2.3%
O=C1Nc2ccccc2/C1=C/c1nc2ccccc2c(=O)n1-c1ccc(O)cc1,/,-21.8%,-26.0%,39.8µM*,-20.8,/
CCc1ccc(-n2nc(C)c3c(C(=O)NCCc4ccc(OC)c(OC)c4)cc(C)nc32)cc1,4.8%[59 µM],47.3%,5.5%,18.6%[57.1 µM],/,/
CCOc1ccc(N2C(=O)/C(=C/c3ccco3)C(=O)NC2=S)cc1,16.1%[0.501 µM],1.58µM*,0.794µM*,28.2µM*,-82.1*,-8.0%[2.29 µM]
CCOC(=O)C1CCN(/C=C2\C(=O)NC(=S)N(CC)C2=O)CC1,-6.6%,67.3%,-12.4%,-1.3%,-24.3,-6.4%
CCOC(=O)c1ccccc1C(=O)OCC,18.4%[59 µM],55.0%,-5.5%,/,1.5,/
C[C@H]1[C@@H](O)[C@@H](C)/C=C\C=CCC\C=C/C=C\C=C/C=C[C@@H](O[C@H]2O[C@@H](C)[C@@H](O)[C@@H](N)[C@@H]2O)C[C@@H]2O[C@@](O)(C[C@@H](O)[C@H]2C(=O)O)C[C@@H](O)[C@@H](O)CC[C@@H](O)C[C@@H](O)C[C@@H](O)CC(=O)O[C@H]1C,23.7%[21.5 µM],/,/,/,/,/
SMILES,G9a inh,HP1b binding inh,JMJD2A Tudor,BAZ2B block,PI5P4Ka inh,L3MBTL1 inh
Cc1ccccc1CN1C(=O)CN=C(c2ccccc2)c2cc(Cl)ccc21,-27.5%[59 µM],23.7%,-22.1%,-3.9%,/,/
Cc1ccc(-c2nc(CN3C(=O)CN=C(c4ccccc4)c4ccccc43)c(C)o2)cc1,?,42.7%,3.3%,4.0%,/,/
CCN1CCN(C(=O)Cc2ccc(C)cc2)CC1,7.3%,26.7%,-5.6%,-11.1%,0.5,-0.2%
CC(C)c1ccc(Oc2cccc3c2S(=O)(=O)N(C2CCCC2)CC(COCc2ccccc2)O3)cc1 (stereo unspecified),/,63.8%,-5.8%,/,3.9,/
O=C1CCCCC1,15.0%[0.501 µM],49.5%,-6.9%,9.5%,-2.6,2.9%
O=C1C2CC=CCC2C(=O)N1SC(Cl)(Cl)Cl (stereo unspecified),1.58µM*,/,/,/,/,/
COc1ccc2cc1Oc1ccc(cc1)C[C@H]1c3cc(c(OC)cc3CCN1C)Oc1c(OC)c(OC)cc3c1[C@H](C2)N(C)CC3,-36.8%[59 µM],-21.9%,50.1µM*,-31.8%,-17.8,/
Cn1cccc1/C=C1/C(=O)NC(=O)N(Cc2ccccc2)C1=O,?,9.6%,-33.8%,44.7µM*,-65.8*,-12.2%
CC(CN)CC(=O)O (stereo unspecified),1.9%[59 µM],/,/,/,/,/
O=C(COc1ccccc1Cl)N1CCN(CCc2ccncc2)CC1,-7.3%[59 µM],57.5%,-11.3%,?,/,/
Cn1cccc1/C=C1/C(=O)NC(=O)N(Cc2ccc(F)cc2)C1=O,39.8µM*,10.2%,-32.2%,44.7µM*,-65.4*,/
Cc1ccccc1CN1CCN(C(=O)Cc2ccccc2)CC1,15.8µM*,22.4µM*,11.2µM*,25.1µM*,-0.6,0.4%
CN1C(=S)CN=C(c2ccccc2)c2cc(Cl)ccc21,-46.6%[12.7 µM],/,/,/,/,/
O=C(N/N=C/c1c(O)n(Cc2ccc(F)cc2)c(=S)[nH]c1=O)c1ccncc1,/,13.4%,100µM*,79.4µM*,?,-27.7%
NO,46.6%[12.7 µM],/,/,/,/,/
C[C@H](CO)N1C[C@H](C)[C@@H](CN(C)C(=O)Nc2ccccc2)Oc2c(NS(=O)(=O)c3ccc(F)cc3)cccc2C1=O,/,48.4%,-5.7%,/,-1.0,9.1%
S=c1[nH]nc(Cn2c(-c3ccccn3)nc3ccccc32)n1-c1ccc2c(c1)OCCO2,-134.8%[59 µM],?,3.16µM*,-5.8%,-21.0,23.1%
CCc1n[nH]c(CCN)n1,56.2µM*,10.0%,?,-13.1%,-0.3,9.6%
CN(C)c1ccc(P(=O)(OC2CCCCC2)C(Nc2ccccc2)c2cccnc2)cc1 (stereo unspecified),/,-16.8%,-20.8%,39.8µM*,0.4,/
CCSc1nc2n(n1)C(c1ccc(Cl)cc1Cl)C(C(=O)Nc1ccccc1C)=C(C)N2 (stereo unspecified),-25.6%[59 µM],43.9%,-17.3%,-1.4%,/,/
